mcGAS MS inh = blocks mouse cGAS cGAMP production. Q8C6L5. recombinant mouse cGAS, cGAMP by RapidFire MS. inhibition, % at 12.5 µM. actives 0.18% (n = 130,000);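 active = inhibition of cGAS enzyme activity at or above 60%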;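 note: enzyme stimulated by 45 bp dsDNA with ATP and GTP substrates; cGAMP share of summed cGAMP plus half ATP and half GTP signals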
Target sequence (Q8C6L5 whole entry, looked up): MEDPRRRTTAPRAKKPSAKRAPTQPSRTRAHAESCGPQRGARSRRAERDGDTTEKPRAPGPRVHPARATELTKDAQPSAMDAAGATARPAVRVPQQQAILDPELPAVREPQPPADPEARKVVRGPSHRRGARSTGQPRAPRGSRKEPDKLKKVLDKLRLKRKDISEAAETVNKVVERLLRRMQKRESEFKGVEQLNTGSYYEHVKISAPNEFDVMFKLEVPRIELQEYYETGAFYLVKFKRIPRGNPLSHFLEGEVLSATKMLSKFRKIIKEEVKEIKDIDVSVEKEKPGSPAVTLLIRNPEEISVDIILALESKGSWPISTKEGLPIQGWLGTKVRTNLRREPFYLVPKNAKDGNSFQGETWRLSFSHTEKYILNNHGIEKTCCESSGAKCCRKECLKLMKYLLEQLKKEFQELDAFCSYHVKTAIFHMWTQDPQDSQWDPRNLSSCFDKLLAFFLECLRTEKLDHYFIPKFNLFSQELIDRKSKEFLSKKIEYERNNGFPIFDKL
Hits are given with their value; n = inactive. This excerpt belongs to a sample that is enriched for hits.

SMILES	mcGAS MS inh
CC(C)O[C@H]1CN(C(=O)c2cccc(CC3CCNCC3)c2)C[C@@H]1O	n
CC(=O)N1CCCN(c2ccncc2N)CC1	n
COc1cc(-c2cccc(C(=O)O)c2)ccc1NC(C)=O	n
CCn1cc(NS(=O)(=O)c2cc(C(=O)O)cc3c2CCCC3)cn1	n
CCOCCOC(=O)C1=C(C)N(C)C(=O)NC1c1cccc([N+](=O)[O-])c1 (centres undefined)	n
O=C(c1cccc2ccccc12)c1nc2c(n1O)CCCC2	n
COC(=O)C1=C(C)NC(C)=C(C(=O)OCCN)C1c1ccccc1C(F)(F)F (centres undefined)	n
Cn1c(N)c(C(=O)CSc2nnc3c(n2)[nH]c2ccccc23)c(=O)n(C)c1=O	n
O=C(NCCc1cccnc1)C1CCCc2ccccc21 (centres undefined)	n
COC(=O)c1c(N2C(=O)C=CC2=O)sc2c1CCCC2	91
CCCC1(c2ccccc2)NC(=O)N(CC(=O)c2ccccc2F)C1=O (centres undefined)	n
Cc1nn(C(C)C)c(C)c1NC(=O)NCCS(=O)C(C)(C)C (centres undefined)	n
CCOCCOC(=O)C1=C(C)N(CC)C(=O)NC1c1ccc([N+](=O)[O-])cc1 (centres undefined)	98
COCCNc1ncc2c(n1)c(=O)c(C#N)c1[nH]c3ccc(Br)cc3c(=O)n12	n
COc1ccc(C2=N/C(=C\c3ccc(OC(F)(F)F)cc3)C(=O)O2)cc1OC	n
CCc1noc(C(C)N2CCN(S(=O)(=O)c3c(C)c(C)c(C)c(C)c3C)CC2)n1 (centres undefined)	n
CSC1(CNC(=O)c2ccc(Oc3ccccc3)nc2)CCOCC1	n
CC(NC(=O)COc1ccc2cc(Br)ccc2c1)c1ccc(F)cc1 (centres undefined)	n
O=C1C=CC(=O)N1c1ccccc1	n
CC(C)c1cc(C2CCN(C(=O)C3=NN(C)C(=O)CC3)CC2)[nH]n1	77.9
O=C(O)C=Cc1ccc([N+](=O)[O-])o1	n
Cc1ccc(-c2cnc(CCC(=O)N3CCc4ccccc4C3)o2)cc1C	78.0
Cc1cc2c(cnc3ncnn32)c(=O)n1-c1cc(Cl)cc(Cl)c1	n
c1ccn(-c2ccc(-c3noc(-c4ccc5c(c4)OCO5)n3)cc2)c1	n
CCn1c(C)cc(O)c(C(c2ccc(OC)cc2OC)N2CCN(c3ccccc3F)CC2)c1=O (centres undefined)	n
SMILES	mcGAS MS inh
Cc1ccccc1C(=O)O/N=C1/C(=O)c2ccccc2-c2ccccc21	70.4
O=C(N/N=C\c1c(O)ccc2ccccc12)c1ccc(=O)[nH]n1	n
Cc1cc(C(=O)NCCCN2CCCCC2C)c2cnn(C(C)C)c2n1 (centres undefined)	n
O=C(c1c[nH]c(=O)c(Cl)c1)N1CCOC(COc2cccc(C(F)(F)F)c2)C1 (centres undefined)	n
CCn1c(C)cc(O)c(C(c2ccc(SC)cc2)N2CCCCC2)c1=O (centres undefined)	n
O=c1c(O)c(-c2cc(O)c(O)c(O)c2)oc2cc(O)cc(O)c12	94.0
CCc1cc(=O)[nH]c2n[nH]c(=S)n12	n
CC1Sc2ccc(C#N)cc2N(Cc2ccccc2Cl)C1=O (centres undefined)	n
CCCc1noc(C(C)N2CCCN(C(=O)c3ccccc3Cl)CC2)n1 (centres undefined)	76.2

Source: PubChem (Fisher Drug Discovery Resource Center)
